Laboratory results reported in ChEMBL document CHEMBL3433997, “St. Jude Leishmania screening dataset” (2016).

Legend:
Format in all cases: functional
[1] = target: Solute carrier family 2, facilitated glucose transporter member 1 (Homo sapiens) (UniProt P11166); assay: ST_JUDE_LEISH: Cytotoxicity at 2uM final concentration against transgenic Leishmania Mexicana promastigotes LmGLUT1 that are glucose transport deficient and complemented with the human glucose transporter GLUT1. Activity is measured by DNA content using SYBR green in vitro
[2] = target: Hexose transporter 1 (Plasmodium falciparum) (UniProt O97467); assay: ST_JUDE_LEISH: Cytotoxicity at 2uM final concentration against transgenic Leishmania Mexicana promastigotes LmPfHT that are glucose transport deficient and complemented with the Plasmodium falciparum hexose transporter. Activity is measured by DNA content using SYBR green in vitro
[3] = target: Glucose transporter (Leishmania mexicana) (UniProt O61059); assay: ST_JUDE_LEISH: Cytotoxicity at 2uM final concentration against transgenic Leishmania Mexicana promastigotes LmGT2 that are glucose transport deficient and complemented with the L. Mexicana glucose transporter 2. Activity is measured by DNA content using SYBR green in vitro

Chain of Solute carrier family 2, facilitated glucose transporter member 1 (Homo sapiens) (P11166 whole entry): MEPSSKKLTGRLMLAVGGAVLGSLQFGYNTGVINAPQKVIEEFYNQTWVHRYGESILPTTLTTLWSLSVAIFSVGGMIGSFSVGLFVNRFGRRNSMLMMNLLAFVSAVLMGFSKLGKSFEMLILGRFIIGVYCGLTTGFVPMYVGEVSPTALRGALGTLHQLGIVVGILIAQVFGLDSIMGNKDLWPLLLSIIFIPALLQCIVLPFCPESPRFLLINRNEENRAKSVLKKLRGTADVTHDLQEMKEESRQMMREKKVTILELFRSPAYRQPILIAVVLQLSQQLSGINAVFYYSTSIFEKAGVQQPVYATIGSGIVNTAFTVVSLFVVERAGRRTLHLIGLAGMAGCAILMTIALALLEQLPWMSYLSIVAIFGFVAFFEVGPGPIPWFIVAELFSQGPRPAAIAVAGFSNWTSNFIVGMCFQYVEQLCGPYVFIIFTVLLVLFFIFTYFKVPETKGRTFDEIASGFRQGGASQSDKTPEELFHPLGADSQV

Row | SMILES | inhibition [1] [%] | inhibition [2] [%] | inhibition [3] [%]
1 | CCc1c[nH]c2c(N3CCCC3=O)cc(C(=O)N[C@@H](Cc3ccccc3)[C@H](O)CNC(C)(C)CCCC(C)C)cc12 | 12.2 | 9.72 | 8.72
2 | COc1ccc(C2CCN(CCCCNC(=O)c3ccc(NC(=O)c4ccc(Cl)cc4)cc3)CC2)cc1Cl | -0.02 | 0.63 | 4.45
3 | CCC(CCON1C(N)=NC(N)=NC1(C)C)c1ccc(Cl)cc1 (stereo unspecified) | 4.18 | 1.03 | 2.41
4 | CCOc1ccc(C(=O)Nc2cc3c(c(C(F)(F)F)c2)CCNC3)cc1Cl | 7.38 | 4.16 | 5.38
5 | COc1ccc(Cn2c(Nc3cccc(C(F)(F)F)c3)nc3cc(C(=O)NC(C)C)cnc32)cc1Cl | 10.3 | 9.69 | 10.9
6 | O=C(Nc1ccc(Cl)cc1)N[C@H]1CCN(CCCCCNC(=O)C2CC2c2ccc(Cl)c(Cl)c2)C1 (stereo partly specified) | 8.91 | 6.32 | 8.02
7 | COc1ccc(S(=O)(=O)NC2CCN(CCNC(=O)Nc3cc(C)nc4ccccc34)C2)cc1 (stereo unspecified) | -0.6 | -0.21 | -0.75
8 | CCC(=O)c1c(C)n(-c2ncnc3c2nc(C)n3-c2ccc(C)cc2C)c2ccccc12 | 4.6 | 1.9 | 3.62
9 | O=C(/C=C/c1ccc(Cl)cc1)NCCCCCN1CCC(C(=O)Nc2ccc(Cl)cc2)CC1 | -0.92 | 0.51 | 2.24
10 | N#Cc1cc([N+](=O)[O-])ccc1-n1nc(-c2cccc(Cl)c2)n(CC2CCCO2)c1=S (stereo unspecified) | 2.07 | 1.3 | -4.52
11 | CCN(CCO)Cc1ccc(-c2ccc(NS(=O)(=O)c3cccc4cccnc34)cc2)cc1 | 89.5 | 95.5 | 92.4
12 | CCCCOc1ccc(N2C(N)=NC(N)=NC2(C)C)cc1 | 2.55 | 1.89 | 1.88
13 | O=C(NCCN1CCCC1)c1ccc(-c2ccc(-c3nc4ccccc4[nH]3)s2)cc1 | 0.96 | -1.55 | 0.42
14 | Cc1ccc(C(=O)Nc2cccc(-c3ccc(N4CCN(C)CC4)nn3)c2)cc1[N+](=O)[O-] | 1.32 | -0.23 | -1.16
15 | Cc1nc2ccc(NC(=O)c3cc(S(=O)(=O)N(C)C)ccc3Cl)cc2s1 | 10.4 | 10.6 | 10.1
16 | Cc1ccc(NS(=O)(=O)c2ccc(-c3ccccc3)cc2)c(Cn2cnc(N3CCCNCC3)cc2=O)c1 | 4.14 | 3.45 | -3.65

Row | SMILES | inhibition [1] [%] | inhibition [2] [%] | inhibition [3] [%]
17 | CCc1ccc(CN2CCC(NC(=O)c3cc(-c4ccc(N(C)C)cc4)cs3)C2)cc1 (stereo unspecified) | 1.27 | 4.08 | 6.01
18 | O=C(Nc1cccc(Cl)c1)c1cc2ccccc2cc1O | 2.74 | 3.05 | 2.04
19 | COc1ccc(-c2ccc(NC(=O)c3cccc(F)c3)cc2)cc1CNC(C)C | 0.72 | -0.6 | -2.2
20 | CCCCCOc1ccc(C=NNc2nc(O)cc(-c3ccccc3)n2)cc1 | 2.62 | 2.5 | 1.79
21 | CCc1ccc(CN2CCC(CNC(=O)c3cc(-c4cccc(C(F)(F)F)c4)cs3)C2)cc1 (stereo unspecified) | -2.78 | -0.98 | -1.61
22 | COc1cccc(CNC[C@@H](O)[C@H](Cc2ccccc2)NC(=O)c2cc3c4c(c2)c(C(C)C)cn4CCS(=O)(=O)N3C)c1 | 8.36 | 8.07 | 8.04
23 | CC1CN(Cc2ccc(-c3ccc(-c4nc5ccccc5[nH]4)cc3)cc2)CC(C)O1 (stereo unspecified) | 6.34 | 6.82 | 4.66
24 | CCCC[C@@H](C(=O)NCCc1ccc(Cl)cc1)N1C(=O)CCC1C(=O)Nc1ccc(Cl)c(Cl)c1 (stereo partly specified) | -0.33 | 2.4 | 0.19
25 | Cc1cccnc1Nc1nc(-c2ccccn2)cs1 | 93.5 | 73.2 | 90.1
26 | CCN(CC)c1ccc(C(c2ccc(N(CC)CC)cc2)c2ccc([N+](=O)[O-])cc2)cc1 | 15.3 | 10.4 | 8.28
27 | COc1cc2nc(N3CCC(CNC(=O)c4ccc(-c5ccc(C#N)cc5C)cc4)CC3)nc(N)c2cc1OC | 1.67 | 1.27 | 0.49
28 | COc1ccc2c(CNCCCCCCNCc3c(OC)ccc4cc(OC)ccc34)c(OC)ccc2c1 | 109 | 107 | 112
29 | CCOC(=O)c1ccc(NC(=O)Nc2ccc(-c3cccc(-c4nc5ccccc5[nH]4)c3)cc2)cc1 | 6.03 | 4.66 | 1.68
30 | CN1CCN(c2cc(NC(=O)Nc3cccc(Cl)c3Cl)ccc2Cl)CC1 | -2.56 | -2.86 | -2.68
31 | Cc1cc(=NN=Cc2cccc(F)c2)c2cccc(C)c2[nH]1 | 2.24 | 3.31 | 0.78
32 | COc1ccc(C(C(=O)NC2CCN(C[C@H](O)c3ccnc4ccc(OC)cc34)CC2)N2CCN(Cc3ccccc3)CC2)cc1 (stereo partly specified) | 0.34 | 0.74 | -0.21
